The values that follow come from PubChem BioAssay AID463173 (ICCB-Longwood Screening Facility, Harvard Medical School, 2010).

In all, about 52,000 compounds went through this assay and about 4,300 (8.3%) were called active. What follows is part of a selection rich in actives, with near analogues and random picks from the rest. Unmarked numbers belong to inactive results. Rule as the data show it: active = survival mostly below about 52% (no sharp cut-off); inactive = mostly above about 56%.

For this assay, the system named is DeltatarO mutant. Briefly: growth inhibition of S. aureus wild type versus tarO mutant, primary screen, teichoic acid synthesis inhibitors, RN4220, OD600 (AID 463173). The following applies: OD600, 18 h, hits give low values, screened at 18.75 µg/mL (by protocol).
In the case of `Cc1ccc(N2CCN(C(=O)c3c(C)oc4ncnc(N5CCCCC5)c34)CC2)c(C)c1`, the survival is 77%.
Turning to `Cc1ccc(C)c(NC(=O)C2CCN(S(=O)(=O)c3c(C)noc3/C=C/c3cccs3)CC2)c1`, the survival was 63%.
As for `O=C(O)CCOc1ccc2c(c1)OCCO2`, the figure is 82%; as for `COc1ccc2c(c1)c(=O)c(C(=O)c1ccc(F)cc1)cn2CC(=O)Nc1ccc2c(c1)OCCO2`, 65%; as for `CC1CCCCN1C(=O)CSc1c2c(nc3cc(Cl)ccc13)CCCC2` (stereo not given), -6% (active).
As for `COc1ccc(NC(=O)CSc2nc(-c3cccs3)cc(C(F)(F)F)n2)c(OC)c1`, the figure is 57%; as for `COc1ccc(-c2cc(C)no2)cc1S(=O)(=O)N1CC(C)Oc2ccccc21` (stereo not given), -5% (active); as for `CC1CCN(S(=O)(=O)c2cn(CC(=O)Nc3ccc(F)c(Cl)c3)c(=O)c3ccccc23)CC1`, 73%.
As for `Cc1ccc2oc(=O)n(Cc3ccccc3Cl)c2c1`, the figure is -3% (active); as for `COc1ccc(OC)c(NC(=O)c2ccc3c(c2)c(C)c(C)n3Cc2ccc(F)cc2)c1`, 122%.
Turning to `O=C(NCCn1cc(SCc2ccc(Br)cc2)c2ccccc21)c1cccs1`, the survival is 110%.
As for `COc1ccc(OCc2ccc(-c3nc(C#N)c(N4CCN(C)CC4)o3)o2)cc1`, the figure is 52%; as for `O=c1[nH]cnc2nc3c4ccccc4c4ccccc4c3nc12`, 74%; as for `CCOc1ccc2c(c1)c(=O)c(C(=O)c1ccccc1)cn2Cc1ccccc1`, 87%.
As for `COc1cccc(N=Nc2c(O)[nH]c(=O)[nH]c2=O)c1`, the figure is 101%.
The same measure for `CC(CNC(=O)c1ccc2nc(Cc3ccccc3)oc2c1)c1ccccc1` (stereo not given): 70%; for `O=C(CSc1oc(-c2ccccc2)nc1S(=O)(=O)c1ccc(Br)cc1)c1ccccc1`: 58%.
For the compound `COc1ccc(-c2nnc(SCc3cccc(Cl)c3)o2)cc1`, the survival was 22% (active).
The same measure for `CCOC(=O)c1c(-c2ccccc2)oc2ccc(NS(=O)(=O)c3cc(C)c(C)cc3C)cc12`: 63%.
As for `O=C(Cn1c(C(=O)NCC2CCCO2)cc2sccc21)c1ccccc1` (stereo not given), the figure is 103%.
As for `COc1ccc(-n2ncc(C(=O)NCCN3CCOCC3)c2C2CCN(C(=O)OC(C)(C)C)CC2)cc1`, the figure is 119%; as for `O=C(CSc1ccccc1)Nc1c[nH]c(=O)[nH]c1=O`, 78%.
On to `Cc1oc(-c2ccc(C(=O)NCCc3ccc(Cl)cc3)cc2)nc1CSc1ccccc1`, for which the survival was 83%.
As to `Cc1ccc(-n2c(=O)c3c(cnn3C)n(CC(=O)Nc3c(C)cccc3C)c2=O)cc1`, the survival is 85%.
The same measure for `Cc1nc(SCC(=O)Nc2ccccc2C)cc(-c2ccccc2)n1`: 53%; for `COc1ccc(Cl)cc1NC(=O)c1ccc(CN2C(=O)CCn3nc(C)cc32)cc1`: 66%.
With `O=C(O)/C=C/C(=O)Nc1ccc(-c2nc3ccccc3o2)cc1`, the survival was 74%.
As for `Cc1ccc(N2C(=O)CCSC23C(=O)N(Cc2ccccc2)c2ccccc23)cc1` (stereo not given), the figure is 89%; as for `Cc1cccc(-n2cc(-c3ccccc3)c3c(NC4CCCC4)ncnc32)c1`, 98%; as for `Cc1ccc(Cl)cc1NC(=O)CSc1nc2ccccc2c2nc(-c3ccccc3)nn12`, 113%.
As for `Cc1cccc(NC(=O)COc2ccc3oc4c(c3c2)CCCC4)c1`, the figure is 40% (active).
The same measure for `Cc1nn(CC(=O)Nc2ccc(OC(F)(F)F)cc2)c(=O)c2c(C)n(-c3ccc(Cl)cc3)nc12`: 25% (active); for `COc1ccccc1C(=O)Nc1c(C(=O)N(C)c2ccccc2)sc2nc(C)cc(C)c12`: 58%; for `Cc1ccc(C(=O)Nc2ccccc2C(=O)OCc2cc(=O)n3nc(C(C)C)sc3n2)cc1`: 78%.
With `CCOc1cccc(NC(=O)C2CC(=O)N(C)C(=Nc3cccc(OC)c3)S2)c1` (stereo not given), the survival is 82%.
The same measure for `COc1ccc(Cl)cc1NC(=O)C(C)n1nnc2sc3c(c2c1=O)CCCC3` (stereo not given): 78%; for `Brc1ccc(-c2ccc(CNCCSc3nnnn3-c3ccccc3)o2)cc1`: 67%.
In the case of `CCOC(=O)c1c(NC(=O)/C=C/c2ccc(C(C)C)cc2)sc2c1CCC2`, the survival is 56%.
The same measure for `CCOc1ccccc1C(=O)Nc1cccc2ccc(C)nc12`: 68%.
As to `Cc1ccc(S(=O)(=O)N2CC=C(c3ccc(F)cc3)CC2)cc1`, the survival is 87%.
As for `COc1ccc(NC(=O)CSc2nc(-c3ccco3)cc(C(F)(F)F)n2)cc1`, the figure is 86%.
In the case of `CCOC(=O)c1cccnc1SCC(=O)Nc1ccc(C)cc1C`, the survival was 79%.
The same measure for `CCOC(=O)/C(C#N)=C/c1ccc(-c2ccc(C)cc2)o1`: 98%; for `COc1cc(NS(=O)(=O)c2ccc3oc(=O)c4ncn(C)c4c3c2)cc(OC)c1`: 126%; for `Cc1ccc(N2CCN(c3cc(C)nc4c(-c5ccc(Cl)cc5)c(C)nn34)CC2C)cc1` (stereo not given): 55%.
Consider `CSc1nn(Cc2ccc(F)cc2)c(N)c1S(=O)(=O)c1ccc(Cl)cc1`, for which the survival was 101%.
The same measure for `COc1ccc(CNC(=O)C2CCCCN2S(=O)(=O)c2ccc(F)cc2)cc1` (stereo not given): 95%.
The same measure for `COc1ccc(NC(=O)CCn2c(=O)c3cccn3c3cccnc32)cc1Cl`: 85%; for `O=C(NCCC1=CCCCC1)C1CCN(C(=O)N2CCOc3ccc(Cl)cc32)CC1`: 47% (active); for `Cc1ccc(OCCCCn2c(-c3ccc(Cl)cc3)nc3ccccc3c2=O)cc1`: 68%.
Take `COc1ccc(NC(=O)c2c(C)oc3ccc(O)c(CN4CCCCCC4)c23)cc1Cl`: the survival was 94%.
As for `CC1(C)CC(=O)c2cc(-c3nc(-c4ccc(Cl)cc4)cs3)c(=O)n(-c3cccc(F)c3)c2C1`, the figure is 70%; as for `Cc1cccc(OCc2ccc(-c3nc(C#N)c(N4CCC(C(N)=O)CC4)o3)o2)c1`, 80%; as for `O=C(Cn1cc(C(=O)C(F)(F)F)c2ccccc21)N1CCCCCC1`, 56%.
For the compound `Cc1ccc(NC(=O)/C(C#N)=C/c2ccc(C)o2)cc1`, the survival is 79%.
The same measure for `CC1Cc2ccccc2N1C(=O)CSc1nnc(-c2cccc(Cl)c2)o1` (stereo not given): 34% (active); for `Cc1ccc(CCNC(c2ccc(F)cc2)c2nnc(-c3ccccc3Cl)o2)cc1` (stereo not given): -8% (active).
As for `O=C(NC(=O)c1cccc(F)c1)Nc1ccc(-c2cc(C(F)(F)F)nn2-c2ccccc2)cc1`, the figure is 157%; as for `CCOc1nc(NC(=O)NS(=O)(=O)Oc2cccc(F)c2)nc(-c2ccccc2)n1`, 74%.
As for `CCc1ccc(NC(=O)CC2C(=O)N(c3cccc(C)c3)C(=O)N2Cc2cccc(OC)c2)cc1` (stereo not given), the figure is 92%.
As to `O=S(=O)(NC1CCCCC1)c1cc(Cl)ccc1Cl`, the survival is 96%.
As for `Cc1nc2sccn2c(=O)c1S(=O)(=O)Nc1ccc(N2CCN(C)CC2)cc1`, the figure is 106%.
As for `N#Cc1c(NC(=O)c2cc3nc(-c4ccc(Br)cc4)cc(C(F)(F)F)n3n2)sc2c1CCCC2`, the figure is 32% (active); as for `CC(C)N(C)NC(=S)Nc1ccccc1`, 77%; as for `CCC(=O)Nc1ccc2nc(C3CC3)n(Cc3ccc(Cl)cc3)c(=O)c2c1`, 111%.
As for `CN1CCN(c2ncc3c(n2)CCN(Cc2ccccc2Cl)C3)CC1`, the figure is 79%; as for `CC(C)(C)OC(=O)N1CC=C2C(C#N)=C(N)C(C#N)(C#N)C(c3ccc4c(c3)OCO4)C2C1` (stereo not given), 35% (active).
Regarding `CC(=O)Nc1ccc(S(=O)(=O)Nc2cccc(-c3ccc(N4CCCCCC4)nn3)c2)cc1`, the survival is 83%.
As for `Cc1ccc(N(CCO)S(=O)(=O)c2ccc(NC3=NS(=O)(=O)c4ccccc43)cc2)cc1`, the figure is 96%; as for `CCc1ccc(NC(=O)Cn2c(=O)n(-c3ccccc3C)c(=O)c3c2c2cc(OC)ccc2n3C)cc1`, 67%.
The same measure for `COc1ccc(NC(=O)c2csnn2)cc1Cl`: 86%.
The same measure for `COC(=O)CC1Oc2ccc(C)cc2-n2cc(-c3ccc(F)cc3)nc21` (stereo not given): 56% (active).
`COc1ccc(NC(=O)c2c(NC(=O)COc3ccccc3)sc3c2CCC(C(C)(C)C)C3)cc1` (stereo not given): the survival is 75%.
As for `CCOc1ccc(NC(=O)c2ccc(NC(=O)N3CCSc4ncccc43)cc2)cc1`, the figure is 76%; as for `CCOC(=O)Cn1c(=O)n(-c2ccccc2OC)c2nc(-c3ccccc3)nc(C(N)=O)c21`, -1% (active); as for `CCn1ccc2cc(S(=O)(=O)N3CCC(C(=O)NCc4ccc(OC(C)C)cc4)CC3)ccc21`, 95%.
For the compound `O=C(CSc1ncc2c(n1)-c1ccccc1N(Cc1ccc(Cl)cc1)S2(=O)=O)c1ccccc1`, the survival was 144%.
As for `CCc1ccc2[nH]c3nc(SCC(=O)OC(C)C)nnc3c2c1`, the figure is 108%; as for `CCOc1ccc(S(=O)(=O)N(CC(=O)Nc2ccc3c(c2)OCO3)c2ccc(C)cc2)cc1`, 50%; as for `Cc1ccc(SCCNC(=O)CN(c2cccc(C)c2C)S(C)(=O)=O)cc1`, 57%.
For the compound `CCOc1ccc(CC(=O)Nc2c(C(=O)c3ccc(Cl)cc3)oc3ccccc23)cc1OCC`, the survival is 48%.
The same measure for `CCN(Cc1ccccc1)C(=O)CN1C(=O)COc2ccc(S(=O)(=O)N3CCOCC3)cc21`: 98%; for `CCCOc1ccccc1-c1nc(SCC(=O)c2ccccc2)n[nH]1`: 109%.
As to `COc1ccc(OC)c(NC(=O)c2cn(CC(C)C)c(=O)c3cc(OC)c(OC)cc23)c1`, the survival is 50% (active).
The same measure for `COc1ccc(N2CCN(CC(O)COc3ccc(C(C)(C)C)cc3)CC2)cc1` (stereo not given): 84%; for `CCCCOc1nnc(-c2ccc(OCC)cc2)c2ccccc12`: -12% (active).
Regarding `COc1cc2nc(NCc3ccccc3)n3nc(-c4ccccc4)nc3c2cc1OC`, the survival is 47% (active).
As for `CCOC(=O)Cn1nc(-c2ccccc2)c2cnc3ccc(OCC)cc3c21`, the figure is 109%; as for `COc1cccc(C(=O)Nc2ccc3oc(-c4cccc5c(Br)cccc45)nc3c2)c1`, 59%.
Take `COc1ccc(C)cc1Nc1nc(-c2cccc(Cl)c2)c2c(n1)-c1ccccc1OC2`: the survival is 68%.
